Reference: PubChem BioAssay (EPA / NIEHS)
Records with an inconclusive call do not appear. Calls of active or inactive are those of the source. Rule for the calls, unless noted: active = hit-call score of the fitted dose curve at least 0.9, where 1 is the maximum; inactive = score below 0.9.

Assays:
[1] = target: Nuclear respiratory factor 1 (Homo sapiens) (UniProt Q16656); test: ATG_NRF1_CIS: Attagene CIS-FACTORIAL HepG2 Assay for human Nuclear Respiratory Factor 1 (NRF1) Orphan Gene (AID 2282987); conditions: HepG2 NRF1 cis-element reporter, Attagene multiplex; actives raise or lower the signal
Sequence of Nuclear respiratory factor 1 (Homo sapiens) (Q16656 whole entry, looked up): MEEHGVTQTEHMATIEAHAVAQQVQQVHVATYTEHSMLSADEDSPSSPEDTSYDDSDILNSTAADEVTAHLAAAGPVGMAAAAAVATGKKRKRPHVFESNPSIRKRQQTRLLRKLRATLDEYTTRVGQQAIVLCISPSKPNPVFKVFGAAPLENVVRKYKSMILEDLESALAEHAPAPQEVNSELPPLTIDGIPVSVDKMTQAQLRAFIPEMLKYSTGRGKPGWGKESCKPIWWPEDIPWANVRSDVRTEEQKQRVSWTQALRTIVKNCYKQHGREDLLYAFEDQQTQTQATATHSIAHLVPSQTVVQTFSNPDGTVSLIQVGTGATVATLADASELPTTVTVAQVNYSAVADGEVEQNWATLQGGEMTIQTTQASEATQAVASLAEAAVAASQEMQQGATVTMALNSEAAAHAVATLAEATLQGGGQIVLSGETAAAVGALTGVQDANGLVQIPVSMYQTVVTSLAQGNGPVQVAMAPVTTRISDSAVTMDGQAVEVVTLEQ
In short: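 Human hepatoma HepG2 cells carrying transfected promoter-regulated reporter units were incubated with test chemicals for 24 h. Reporter transcripts were measured by RT-PCR plus capillary electrophoresis, and endpoints derived by bidirectional fitting with DMSO as baseline.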

[2] = ATG_NFI_CIS: Attagene CIS-FACTORIAL HepG2 Assay for human Nuclear Factor I (NFI) (AID 2282989); conditions: HepG2 cis-regulatory reporter, NFI response element transcription; actives raise or lower the signal
In short: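 Endogenous TF activity in HepG2 cells transiently transfected with cis-element-driven multiplexed reporter units, read 24 h after dosing. Reporter mRNA quantified by RT-PCR, 6-FAM labelling, HpaI digestion and capillary electrophoresis; bidirectional fit versus DMSO.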

[3] = target: Myc proto-oncogene protein (Homo sapiens) (UniProt P01106); test: ATG_Myc_CIS: Attagene CIS-FACTORIAL HepG2 Assay for human Myelocytomatosis (Myc) Proto-Oncogene Transcription Factor (AID 2282990); conditions: HepG2, Attagene cis-reporter transcription factor activity; actives raise or lower the signal
Sequence of Myc proto-oncogene protein (Homo sapiens) (P01106 whole entry, looked up): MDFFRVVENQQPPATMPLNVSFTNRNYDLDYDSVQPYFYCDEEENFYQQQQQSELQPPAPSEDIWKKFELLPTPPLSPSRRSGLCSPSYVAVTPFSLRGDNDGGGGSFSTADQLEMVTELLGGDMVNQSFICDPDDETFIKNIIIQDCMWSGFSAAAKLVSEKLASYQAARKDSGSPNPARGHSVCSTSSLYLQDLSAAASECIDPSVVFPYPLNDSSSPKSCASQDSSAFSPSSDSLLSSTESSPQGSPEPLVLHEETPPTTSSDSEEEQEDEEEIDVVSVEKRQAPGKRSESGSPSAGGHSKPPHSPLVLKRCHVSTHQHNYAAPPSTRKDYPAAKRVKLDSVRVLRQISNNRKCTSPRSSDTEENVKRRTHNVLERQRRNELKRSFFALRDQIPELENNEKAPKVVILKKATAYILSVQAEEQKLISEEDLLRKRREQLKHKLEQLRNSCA
In short: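 Multiplexed cis-reporter transcription in HepG2 cells after 24 h chemical treatment. Reporter mRNA measured by RT-PCR and capillary electrophoresis fluorescence; activity fitted bidirectionally against DMSO control.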

[4] = ATG_NF_kB_CIS: Attagene CIS-FACTORIAL HepG2 Assay for human Nuclear Factor Kappa B (NF-kB) (AID 2282991); conditions: HepG2 Attagene cis-factorial NF-kB reporter mRNA; actives raise or lower the signal
In short: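 Multiplexed cis-reporter assay in transiently transfected HepG2. 24 h treatment; RNA isolated, RT-PCR, labelled fragments resolved by CE. DMSO baseline.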

[5] = ATG_NRF2_ARE_CIS: Attagene CIS-FACTORIAL HepG2 Assay for human Nuclear Factor Erythroid 2 Related Factor 2 (NFR2) response to Antioxidant Response Elements (ARE) (AID 2282992); conditions: HepG2 Attagene ARE/NRF2 reporter, transcription factor activity; actives raise or lower the signal
In short: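 Transient MRTU transfection of HepG2; 24 h compound exposure; TriZol RNA, RT with oligo(dT), PCR, 6-FAM primer extension, HpaI cut, CE. Bidirectional fit vs DMSO.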

[6] = ATG_Oct_MLP_CIS: Attagene CIS-FACTORIAL HepG2 Assay for human Octamer-Binding Transcription Factor (Oct) (AID 2282993); conditions: HepG2 Attagene cis-factorial Oct reporter, mRNA; actives raise or lower the signal
In short: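 HepG2 cells transiently transfected with cis-element-driven reporter transcription units (endogenous TF activity); 24 h compound exposure. Reporter mRNA quantified by RT-PCR, 6-FAM labelling, HpaI digestion and capillary electrophoresis; bidirectional fit versus DMSO baseline.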

[7] = target: Cellular tumor antigen p53 (Homo sapiens) (UniProt P04637); test: ATG_p53_CIS: Attagene CIS-FACTORIAL HepG2 Assay for human p53 Transcription Factor (AID 2282994); conditions: HepG2 p53 cis-element reporter, Attagene mRNA; actives raise or lower the signal
Sequence of Cellular tumor antigen p53 (Homo sapiens) (P04637 whole entry, looked up): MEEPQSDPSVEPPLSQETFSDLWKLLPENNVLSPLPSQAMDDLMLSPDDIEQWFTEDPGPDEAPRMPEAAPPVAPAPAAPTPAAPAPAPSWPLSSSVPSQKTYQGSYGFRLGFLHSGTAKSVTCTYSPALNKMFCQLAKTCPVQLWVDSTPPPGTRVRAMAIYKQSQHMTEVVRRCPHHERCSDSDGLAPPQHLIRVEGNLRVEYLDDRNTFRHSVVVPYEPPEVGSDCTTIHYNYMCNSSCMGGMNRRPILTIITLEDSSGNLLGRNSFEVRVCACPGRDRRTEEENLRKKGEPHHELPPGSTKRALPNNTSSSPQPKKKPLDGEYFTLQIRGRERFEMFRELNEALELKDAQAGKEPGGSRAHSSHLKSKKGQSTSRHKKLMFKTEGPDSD
In short: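 HepG2, transient MRTU transfection (cis promoter elements, endogenous TFs); 24 h dosing; RNA isolation, RT-PCR, 6-FAM primer extension, HpaI digest, CE fluorescence; bidirectional fit vs DMSO.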

[8] = BSK_3C_TissueFactor: BioMAP Diversity Plus: 3C Assay for Tissue Factor Biomarker Activity (AID 2282997); conditions: BioMAP 3C HUVEC, tissue factor biomarker readout; actives raise or lower the signal
In short: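 ELISA read-out of Tissue Factor levels on human umbilical vein endothelium collected 24 h after chemical dosing. Gain or loss of signal was fitted relative to DMSO.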

[9] = BSK_3C_uPAR: BioMAP Diversity Plus: 3C Assay for Urokinase-type plasminogen activator receptor (uPAR) Biomarker Activity (AID 2282998); conditions: BioMAP 3C HUVEC, uPAR biomarker ELISA; actives raise or lower the signal
In short: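 Primary human umbilical vein endothelial cells, 3C system; surface uPAR measured by ELISA 24 h after dosing. Cytotoxicity via SRB total protein in parallel cultures; bidirectional fit against DMSO.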

[10] = BSK_3C_VCAM1: BioMAP Diversity Plus: 3C Assay for Vascular cell adhesion molecule 1 (VCAM1) Biomarker Activity (AID 2282999); conditions: BioMAP 3C HUVEC, VCAM1 ELISA, cytokine-stimulated; actives raise or lower the signal
In short: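 Human umbilical vein endothelial cells were dosed with compound for 24 h, after which cell-surface VCAM-1 was quantified by ELISA. Bidirectional curve fitting used DMSO as negative control and activity baseline.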

[11] = BSK_4H_Eotaxin3: BioMAP Diversity Plus: 4H Assay for Eotaxin 3 Biomarker Activity (AID 2283000); conditions: primary human endothelial cells (HUVEC); actives raise or lower the signal
In short: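 Chemicals were added to human umbilical vein endothelium cultures, and Eotaxin-3 was quantified by ELISA at 24 h. Values were derived by bidirectional fitting with DMSO serving as negative control and activity baseline.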

[12] = target: human Peroxisome Proliferator-activated Receptor alpha (PPARa), PPARA (gene 5465) (UniProt Q07869); test: ATG_PPARa_TRANS: Attagene TRANS-FACTORIAL HepG2 Assay for human Peroxisome Proliferator-activated Receptor alpha (PPARa) (AID 2283001; active = hit-call score of the fitted dose curve at least 0.9, where 1 is the maximum;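 for AC50: potency for gain of reporter signal over DMSO so agonist or activator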)
Sequence of human Peroxisome Proliferator-activated Receptor alpha (PPARa), PPARA (gene 5465) (Q07869 whole entry, looked up, the tested form may be a part): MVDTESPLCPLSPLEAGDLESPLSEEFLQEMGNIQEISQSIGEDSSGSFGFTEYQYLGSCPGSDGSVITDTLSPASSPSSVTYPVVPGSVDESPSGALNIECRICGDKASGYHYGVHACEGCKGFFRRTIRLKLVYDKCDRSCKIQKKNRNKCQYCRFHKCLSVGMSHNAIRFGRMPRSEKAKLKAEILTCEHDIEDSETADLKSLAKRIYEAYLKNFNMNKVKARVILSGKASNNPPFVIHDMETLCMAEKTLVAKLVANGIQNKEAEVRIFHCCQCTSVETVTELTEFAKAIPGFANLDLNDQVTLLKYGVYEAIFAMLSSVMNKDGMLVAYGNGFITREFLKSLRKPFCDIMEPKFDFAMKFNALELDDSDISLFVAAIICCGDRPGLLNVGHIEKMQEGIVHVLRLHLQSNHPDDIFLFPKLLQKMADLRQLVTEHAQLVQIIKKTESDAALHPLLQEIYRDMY
In short: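 HepG2 cells transiently transfected with multiplexed GAL4-UAS reporter units and chimeric NR-Gal4 constructs were dosed for 24 h. Reporter mRNA was measured by RT-PCR with fluorescent labelling and capillary electrophoresis; gain of signal fitted against DMSO.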

[13] = read-out: Intercellular Adhesion Molecule 1 (ICAM1), ICAM1 (gene 3383); test: BSK_3C_ICAM1: BioMAP Diversity Plus: 3C Assay for Intercellular Adhesion Molecule 1 (ICAM1) Biomarker Activity (AID 2283003); conditions: primary human endothelial cells (HUVEC); actives raise or lower the signal
In short: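 Human vascular endothelial primary cells, 3C conditions, 24 h treatment. ICAM-1 by ELISA.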

[14] = target: human Retinoic Acid Receptor beta (RARb), RARB (gene 5915) (UniProt P10826); test: ATG_RARb_TRANS: Attagene TRANS-FACTORIAL HepG2 Assay for human Retinoic Acid Receptor beta (AID 2283004; active = hit-call score of the fitted dose curve at least 0.9, where 1 is the maximum)
Sequence of human Retinoic Acid Receptor beta (RARb), RARB (gene 5915) (P10826 whole entry, looked up): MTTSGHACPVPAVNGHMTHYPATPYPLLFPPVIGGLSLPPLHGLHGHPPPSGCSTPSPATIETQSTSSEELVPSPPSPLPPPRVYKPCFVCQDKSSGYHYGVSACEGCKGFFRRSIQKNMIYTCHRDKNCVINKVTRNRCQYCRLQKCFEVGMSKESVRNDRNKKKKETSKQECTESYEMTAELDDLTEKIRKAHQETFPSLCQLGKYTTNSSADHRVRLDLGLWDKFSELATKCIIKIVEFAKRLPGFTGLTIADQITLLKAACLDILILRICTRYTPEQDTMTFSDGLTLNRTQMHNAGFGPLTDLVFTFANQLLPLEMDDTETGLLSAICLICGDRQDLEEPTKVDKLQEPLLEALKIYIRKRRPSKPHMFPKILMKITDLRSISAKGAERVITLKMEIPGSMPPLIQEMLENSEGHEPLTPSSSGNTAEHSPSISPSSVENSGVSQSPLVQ
In short: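 Transient transfection of HepG2 with multiple reporter units → chemical dosing, 24 h → total RNA isolation → RT with oligo(dT) → reporter-specific PCR, 6-FAM primer extension, HpaI digest → capillary electrophoresis. Positive direction vs DMSO control.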

[15] = BSK_3C_Proliferation: Cell Proliferation Assessment in the BioMAP Diversity Plus: 3C Assay (AID 2283006); conditions: primary human endothelial cells (HUVEC);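 for AC50: potency may reflect either rise or fall in cell number versus DMSO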
In short: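 Proliferation of human vascular endothelial primary cells after 48 h dosing, quantified as SRB-stained protein at 560 nm relative to DMSO.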

[16] = target: Peroxisome proliferator-activated receptor gamma (Homo sapiens) (UniProt P37231); test: ATG_PPARg_TRANS: Attagene TRANS-FACTORIAL HepG2 Assay for human Peroxisome Proliferator-activated Receptor-gamma (PPARg) (AID 2283007; active = hit-call score of the fitted dose curve at least 0.9, where 1 is the maximum)
Sequence of Peroxisome proliferator-activated receptor gamma (Homo sapiens) (P37231 whole entry, looked up): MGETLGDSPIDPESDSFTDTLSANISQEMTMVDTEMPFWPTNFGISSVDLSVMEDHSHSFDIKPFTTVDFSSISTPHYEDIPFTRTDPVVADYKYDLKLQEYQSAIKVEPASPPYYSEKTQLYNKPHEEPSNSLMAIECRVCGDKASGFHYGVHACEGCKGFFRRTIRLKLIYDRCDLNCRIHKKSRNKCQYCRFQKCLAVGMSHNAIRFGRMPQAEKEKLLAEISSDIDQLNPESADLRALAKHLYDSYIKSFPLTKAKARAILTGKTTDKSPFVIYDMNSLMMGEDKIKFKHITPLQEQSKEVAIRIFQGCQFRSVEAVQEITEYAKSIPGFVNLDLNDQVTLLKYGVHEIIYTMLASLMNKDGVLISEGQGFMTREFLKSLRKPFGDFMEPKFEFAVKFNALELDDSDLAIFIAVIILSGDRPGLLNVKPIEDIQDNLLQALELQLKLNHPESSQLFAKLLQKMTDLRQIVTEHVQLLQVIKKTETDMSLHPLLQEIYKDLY
In short: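 Human hepatoma HepG2, transient MRTU transfection, 24 h treatment. mRNA reporter signal by RT-PCR plus capillary electrophoresis, fluorescence detection; fitted for increase over DMSO negative control.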

[17] = target: human Retinoic Acid Receptor gamma (RARg), RARG (gene 5916) (UniProt P13631); test: ATG_RARg_TRANS: Attagene TRANS-FACTORIAL HepG2 Assay for human Retinoic Acid Receptor gamma (RARg) (AID 2283009; active = hit-call score of the fitted dose curve at least 0.9, where 1 is the maximum)
Sequence of human Retinoic Acid Receptor gamma (RARg), RARG (gene 5916) (P13631 whole entry, looked up, the tested form may be a part): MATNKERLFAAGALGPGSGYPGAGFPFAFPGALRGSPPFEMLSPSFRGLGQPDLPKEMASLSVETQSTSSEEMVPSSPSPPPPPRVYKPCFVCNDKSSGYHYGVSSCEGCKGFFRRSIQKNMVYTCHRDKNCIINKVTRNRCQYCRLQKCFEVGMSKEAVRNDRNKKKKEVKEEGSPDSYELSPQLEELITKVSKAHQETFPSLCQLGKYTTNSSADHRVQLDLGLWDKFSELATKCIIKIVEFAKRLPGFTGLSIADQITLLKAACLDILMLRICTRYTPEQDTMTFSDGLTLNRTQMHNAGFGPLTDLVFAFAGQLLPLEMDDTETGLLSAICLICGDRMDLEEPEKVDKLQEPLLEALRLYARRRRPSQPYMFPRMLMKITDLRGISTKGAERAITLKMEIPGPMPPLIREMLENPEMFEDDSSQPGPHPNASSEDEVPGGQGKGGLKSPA
In short: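 HepG2, RARg-GAL4 TRANS system, 24 h exposure; reporter mRNA by RT-PCR + CE fluorescence; increase over DMSO.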

[18] = target: human Peroxisome Proliferator-activated Receptor delta (PPARd), PPARD (gene 5467) (UniProt Q03181); test: ATG_PPARd_TRANS: Attagene TRANS-FACTORIAL HepG2 Assay for human Peroxisome Proliferator-activated Receptor delta (PPARd) (AID 2283002; active = hit-call score of the fitted dose curve at least 0.9, where 1 is the maximum)
Sequence of human Peroxisome Proliferator-activated Receptor delta (PPARd), PPARD (gene 5467) (Q03181 whole entry, looked up, the tested form may be a part): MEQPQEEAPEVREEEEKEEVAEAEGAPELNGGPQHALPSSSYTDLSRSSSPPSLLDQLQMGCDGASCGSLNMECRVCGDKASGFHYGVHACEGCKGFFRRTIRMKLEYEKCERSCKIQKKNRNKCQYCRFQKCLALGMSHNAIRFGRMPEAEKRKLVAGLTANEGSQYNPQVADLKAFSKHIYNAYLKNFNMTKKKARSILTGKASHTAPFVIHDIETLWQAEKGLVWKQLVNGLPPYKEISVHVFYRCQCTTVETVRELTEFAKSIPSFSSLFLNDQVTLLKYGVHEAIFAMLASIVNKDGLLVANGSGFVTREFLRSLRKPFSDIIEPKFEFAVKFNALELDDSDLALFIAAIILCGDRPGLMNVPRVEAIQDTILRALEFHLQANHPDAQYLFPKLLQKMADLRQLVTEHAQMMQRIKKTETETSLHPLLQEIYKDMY
In short: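 Multiplexed trans-activation format: HepG2 liver cells expressing exogenous NR-Gal4 chimeras and GAL4-UAS reporters were exposed for 24 h. Reporter mRNA was detected by RT-PCR with capillary electrophoresis fluorescence; activity fitted as gain of signal relative to DMSO.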

[19] = target: Nuclear receptor subfamily 1 group I member 2 (Homo sapiens) (UniProt O75469); test: ATG_PXR_TRANS: Attagene TRANS-FACTORIAL HepG2 Assay for human Pregnane X Receptor (PXR) (AID 2283008; active = hit-call score of the fitted dose curve at least 0.9, where 1 is the maximum)
Sequence of Nuclear receptor subfamily 1 group I member 2 (Homo sapiens) (O75469 whole entry, looked up, the tested form may be a part): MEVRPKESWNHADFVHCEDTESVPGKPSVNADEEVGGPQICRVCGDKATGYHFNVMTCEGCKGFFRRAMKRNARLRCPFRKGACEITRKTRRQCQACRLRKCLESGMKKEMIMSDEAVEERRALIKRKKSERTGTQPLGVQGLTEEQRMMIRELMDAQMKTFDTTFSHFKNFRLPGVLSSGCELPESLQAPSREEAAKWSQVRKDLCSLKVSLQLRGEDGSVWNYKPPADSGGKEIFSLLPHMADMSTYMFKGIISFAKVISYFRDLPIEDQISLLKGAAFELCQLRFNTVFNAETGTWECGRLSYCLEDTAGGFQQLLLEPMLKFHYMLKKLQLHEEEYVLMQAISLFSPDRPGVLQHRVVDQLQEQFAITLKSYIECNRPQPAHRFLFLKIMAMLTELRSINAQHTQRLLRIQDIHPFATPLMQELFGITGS
In short: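 Read-out is fluorescence of labelled reporter cDNA fragments separated by capillary electrophoresis after RT-PCR and HpaI digestion. Source: HepG2 cells carrying PXR-GAL4/UAS reporter constructs, treated 24 h; activity fitted upward relative to DMSO.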

[20] = target: Retinoic acid receptor alpha (Homo sapiens) (UniProt P10276); test: ATG_RARa_TRANS: Attagene TRANS-FACTORIAL HepG2 Assay for human Retinoic Acid Receptor alpha (RARa) (AID 2283005; active = hit-call score of the fitted dose curve at least 0.9, where 1 is the maximum)
Sequence of Retinoic acid receptor alpha (Homo sapiens) (P10276 whole entry, looked up, the tested form may be a part): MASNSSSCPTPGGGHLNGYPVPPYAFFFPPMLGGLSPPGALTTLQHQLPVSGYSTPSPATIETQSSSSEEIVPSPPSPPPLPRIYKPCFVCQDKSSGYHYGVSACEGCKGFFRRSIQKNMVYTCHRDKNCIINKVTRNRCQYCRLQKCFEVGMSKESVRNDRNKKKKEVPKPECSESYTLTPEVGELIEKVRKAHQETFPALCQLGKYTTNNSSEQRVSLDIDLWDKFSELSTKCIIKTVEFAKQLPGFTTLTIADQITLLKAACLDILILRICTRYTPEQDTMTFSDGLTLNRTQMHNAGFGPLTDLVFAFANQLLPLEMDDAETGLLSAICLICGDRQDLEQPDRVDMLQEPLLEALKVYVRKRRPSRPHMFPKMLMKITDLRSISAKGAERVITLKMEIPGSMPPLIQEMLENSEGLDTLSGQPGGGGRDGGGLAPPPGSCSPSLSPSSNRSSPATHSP
In short: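 HepG2 cells transiently transfected with multiple reporter units expressing chimeric RARα-GAL4 fusion, with GAL4-UAS-driven reporters. After 24 h compound exposure, reporter mRNA induction quantified by RT-PCR and capillary electrophoresis with fluorescent labeling; gain-of-signal fitted relative to DMSO control.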

Measured: AC50

CCCCCCCCCCO
active: [4] 144 µM | [5] 158 µM | [6] 173 µM | [12] 128 µM | [15] 33 µM | [16] 41.1 µM
not listed: [18] | [19] | [20]
inactive: all other assays above

Nc1ccc(S(=O)(=O)c2ccc(N)cc2)cc1
not listed: [12] | [14] | [17] | [20]
inactive: all other assays above

CC1(C)CC(N=C=O)CC(C)(CN=C=O)C1 (stereo unspecified)
not listed: [12] | [14] | [16] | [17] | [18] | [19] | [20]
inactive: all other assays above

Oc1ccc2ccccc2c1N=Nc1ccccc1
active: [5] 1.42 µM | [8] 6 µM | [11] 1.7 µM | [16] 3.87 µM
not listed: [18]
inactive: all other assays above

Cc1ccc2ncccc2c1
not listed: [17] | [18] | [19] | [20]
inactive: all other assays above

Cc1oc(-c2ccccc2)nc1CCOc1cccc2c1ccn2CCC(=O)O
active: [5] 31.4 µM | [12] 3.95 µM | [18] 4.28 µM | [16] 0.0142 µM | [19] 10.9 µM
inactive: all other assays above

O=C(OCCCCCOC(=O)c1ccccc1)c1ccccc1
active: [15] 29.7 µM
not listed: [12] | [14] | [17]
inactive: all other assays above

C[Si]1(C)O[Si](C)(C)O[Si](C)(C)O[Si](C)(C)O1
not listed: [12] | [14] | [17] | [20]
inactive: all other assays above

NCC1(Cc2noc(=O)[nH]2)CCCCC1
not listed: [12] | [16] | [17] | [18] | [20]
inactive: all other assays above

O=[N+]([O-])C(CO)(CO)CO
not listed: [12] | [17] | [18] | [19] | [20]
inactive: all other assays above

Cc1cccc(C)c1O
not listed: [14] | [16] | [18] | [20]
inactive: all other assays above

Clc1cc(Cl)c(Cl)cc1Cl
active: [8] 6.33 µM
not listed: [14] | [16] | [20]
inactive: all other assays above

C1CCC(SSC2CCCCC2)CC1
active: [2] 161 µM | [5] 75.5 µM | [8] 20 µM | [10] 26.5 µM | [11] 32.7 µM | [15] 28.5 µM
not listed: [14] | [20]
inactive: all other assays above

CCCCCCCCCCCC(=O)OC
active: [15] 20 µM
not listed: [14] | [17] | [20]
inactive: all other assays above

CC(CO)OC(C)CO (stereo unspecified) (tested in a mixture with another compound)
not listed: [11] | [14] | [16] | [17] | [18] | [20]
inactive: all other assays above
